Experimental data: PubChem BioAssay AID743286 (National Center for Advancing Translational Sciences (NCATS), 2014)
Among all 1,100 compounds or so, about 340 (31%) were called active. About 40% were inconclusive and are not listed. Calls follow the shape of the dose curve; as a rule, active = well fitted inhibition curve with a large enough effect; inconclusive = small, poorly fitted or top-dose-only effect; inactive = flat fitted curve, though single readings scatter. The list is a sample of the results.

Target: Phosphatidylinositol 5-phosphate 4-kinase type-2 alpha (Homo sapiens) (UniProt P48426)
Experiment: qHTS for Inhibitors of PI5P4K: Confirmation in Primary Assay; also: nearly all actives have a fitted effect of over 65% in size
Conditions: PI5P4Kalpha enzyme, ADP-Glo luminescence, 60 min; series mostly up to 76.9 µM
Procedure, shortened: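 ADP-Glo luminescence end-point quantifies ADP from 60-min room-temperature turnover of PI5P by PI5P4Kα. ATP 5 µM final; buffer 0.038 M HEPES pH 7.4, 0.28 mM EGTA, 0.1% CHAPS, 5% DMSO.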
Potency is read from the fitted curve at half-maximal effect.

Sequence of Phosphatidylinositol 5-phosphate 4-kinase type-2 alpha (Homo sapiens) (P48426 whole entry, looked up): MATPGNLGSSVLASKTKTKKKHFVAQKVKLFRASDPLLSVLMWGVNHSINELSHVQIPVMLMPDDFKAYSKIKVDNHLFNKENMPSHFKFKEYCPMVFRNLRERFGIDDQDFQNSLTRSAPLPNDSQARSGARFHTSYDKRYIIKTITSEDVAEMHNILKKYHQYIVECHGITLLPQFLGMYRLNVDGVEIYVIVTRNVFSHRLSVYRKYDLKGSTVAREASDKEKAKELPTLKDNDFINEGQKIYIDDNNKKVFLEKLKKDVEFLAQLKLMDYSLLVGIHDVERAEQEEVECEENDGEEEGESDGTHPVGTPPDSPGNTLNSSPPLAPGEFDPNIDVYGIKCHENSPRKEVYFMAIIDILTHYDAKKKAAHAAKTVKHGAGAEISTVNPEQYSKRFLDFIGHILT

Potency, active:
Cc1sc(NC(=O)c2sc3nc4c(C)cccc4cc3c2N)c(C#N)c1C 11.2 µM
N#Cc1cc(-c2ccccc2)nn1-c1ccccc1 10 µM
COc1cc(C(=O)Nc2scc(-c3ccc(Br)cc3)c2C(=O)O)cc(OC)c1OC 5.62 µM
N#Cc1c(SCC(=O)Nc2nncs2)sc2c(O)cc(=O)[nH]c12 8.91 µM
COc1ccc(CCn2c(O)cc3nn(-c4nc5ccccc5s4)c(=O)c-3c2C)cc1 11.2 µM
N#Cc1c(SCC(=O)Nc2nccs2)sc2c(O)cc(=O)[nH]c12 15.8 µM
COc1ccc(NC(=O)CSc2sc3c(O)cc(=O)[nH]c3c2C#N)c(OC)c1 14.1 µM
CCc1ccc(N2CSC3=C(C#N)C(c4cccs4)CC(=O)N3C2)cc1 (configuration not stated) 12.6 µM
O=C(COc1ccc2ccccc2c1)Nc1cccc(C(=O)Nc2ccccc2C(=O)O)c1 20 µM
COc1ccc2c([N+](=O)[O-])c(Cl)[nH]c2c1 10 µM
COc1ccc2ccccc2c1C1CC(=O)N2CN(C3CCCCC3)CSC2=C1C#N (configuration not stated) 15.8 µM
CC(=O)c1ccc(NC(=O)CC2Nc3cccc4cccc(c34)NC2=O)cc1 (configuration not stated) 3.98 µM
O=C(Nc1nnc(-c2ccc(Cl)cc2)o1)c1nc2ccccc2s1 14.1 µM
NC(=O)c1ccsc1NC(=O)c1ccc([N+](=O)[O-])o1 12.6 µM
Cc1ccc(C)c(S(=O)(=O)Nc2ccc3oc(C)c(C(=O)O)c3c2)c1 15.8 µM
c1coc(-c2ccc3nncn3c2)c1 15.8 µM
O=C(Cc1ccc(Cl)cc1Cl)Nc1cccc(S(=O)(=O)Nc2ccccc2F)c1 3.98 µM
COc1ccccc1N(CC(=O)NCc1ccco1)S(=O)(=O)c1ccc(C)cc1 15.8 µM
COc1ccc(N2CSC3=C(C#N)C(c4cccc(OC)c4OC)CC(=O)N3C2)cc1 (configuration not stated) 7.08 µM
CCOC(=O)C1CCCN(C(=O)c2cc(-c3ccco3)nc3ccccc23)C1 (configuration not stated) 3.16 µM
CN(CC(=O)Nc1cccc(F)c1)C(=O)c1cccc(-n2cccc2)c1 10 µM
CC(=O)NC(c1cccs1)c1cc([N+](=O)[O-])c2cccnc2c1O (configuration not stated) 12.6 µM
COc1ccc2c(c1)c(=O)oc1c(C)c(OCc3cc(C(=O)O)oc3C)ccc12 17.8 µM
COc1ccccc1NC(=O)CSc1sc2c(O)cc(=O)[nH]c2c1C#N 10 µM

Potency, inactive:
Cc1ccc2cc(CCl)c(Cl)nc2c1
COc1ccc(S(=O)(=O)N(C(=O)c2ccco2)c2cc3sc(=O)oc3c3ccccc23)cc1
O=C(O)CCC(=O)N1CCC(n2nnc3cc(C(F)(F)F)ccc32)CC1
Clc1ccc2nc(-c3ccco3)c(Cc3ccccc3)n2c1
CCOC(=O)N1CCN(C(=O)CCS(=O)(=O)c2ccc3c(c2)CCN3C(=O)CC)CC1
COCc1ccc2oc(C(=O)O)cc2c1
Cc1cc(C)cc(NC(=O)Cn2nnc(C(=O)NCc3ccc(F)cc3)c2N)c1
O=C(CC1C(=O)NCCN1CC1CCCCC1)NCc1cc(F)ccc1F (configuration not stated)
NC(=O)[C@@H]1CC2(CC(c3cccc(NC(=O)COc4ccc(Cl)cc4)c3)=NO2)CN1C(=O)COc1ccc(Cl)cc1 (some centres not stated)
Clc1ccc2nc(CSc3nc4ccccc4o3)cn2c1
CS(=O)(=O)c1ccc(C(=O)Nc2nc(-c3ccco3)c(-c3ccco3)s2)cc1
Nc1sc2c(c1C(=O)c1ccccc1)CCCC2
NC(=O)c1c(NC(=O)CN2CCCC2)sc2c1CCCC2
CCCNC(=O)CSc1nnc(-c2ccco2)n1C
O=C(Nc1nc(-c2ccco2)cs1)c1ccccc1
CCC(=O)Oc1ccc(C(=O)Nc2c[nH]c(=O)[nH]c2=O)cc1
O=C(c1ccc(OCCN2CCCCC2)cc1)c1c(-c2ccc(O)cc2)sc2cc(O)ccc12
CC(NC(=O)c1ccnn1C)C1CCCO1 (configuration not stated)
O=C(Nc1ccc(-c2nc3ncccc3o2)cc1)c1ccco1
Cc1ccc(CNC(=O)CCS(=O)(=O)c2ccc(Cl)cc2)cc1
O=C(Nc1ccc2c(c1)OCCO2)c1ccccc1F
COc1cc(=O)[nH]c(=O)n1C(=O)Cc1ccccc1
O=C(Oc1ccc(N(Cc2cccs2)C2=NS(=O)(=O)c3ccccc32)cc1)c1ccccc1Cl
Cc1cccc(C)c1NC(=O)C(c1ccc(C(F)(F)F)cc1)n1c(=O)c(-c2ccco2)nc2ccccc21 (configuration not stated)
COc1ccc(-c2cc(C(F)F)n3ncc(C(=O)n4ccnc4C)c3n2)cc1
CCOc1ccc(Cl)cc1S(=O)(=O)n1cnc2ccccc21
O=C(Cn1cncn1)NCc1ccccc1Br
O=S(=O)(c1ccc(Br)cc1)N1CCCc2ccccc21
CC(=O)NC(c1ccc(C)cc1)c1cc([N+](=O)[O-])c2cccnc2c1O (configuration not stated)
O=C(CCN1CCc2ccccc2C(c2ccccc2)C1)c1ccc2c(c1)OCCO2 (configuration not stated)
O=C(Nc1ccc(Cl)cc1)Nc1ccccc1CC[N+](=O)[O-]
COc1ccc(N2CCN(C(=O)c3[nH]c(C(F)(F)F)nc3-c3ccccc3)CC2)cc1
CCOc1ccc(CC(=O)Nc2sc(Cc3ccccc3)c(C)c2C(N)=O)cc1OCC
O=C(OCC(=O)N1CCCCCC1)c1ccc(Cl)c(S(=O)(=O)N2CCCC2)c1
COCCn1c(SCC(=O)Nc2cccc(S(N)(=O)=O)c2)nc2cc(Cl)ccc2c1=O
COc1cc(OC)cc(-c2nnc(NC(=O)CCS(=O)(=O)c3ccc(C)cc3)o2)c1
O=C(NC1CC1)c1ccc(NC(=O)C2CCC2)cc1
Cc1ccc(C)c(C2=NNC(=NCc3ccccc3)SC2)c1
CCCCn1c(=O)[nH]c(=O)c2c1nc(-c1ccc(-c3ccccc3Br)o1)n2CC
O=C(CSc1nc(-c2ccccc2)cc(=O)[nH]1)N1CCc2ccccc21
Cc1ccc(-n2c(SCC(=O)Nc3ccc4c5c(cccc35)CC4)nc(O)cc2=O)cc1
Cc1ccc(CSCC(=O)N2CCOCC2)cc1
O=C(Cc1cccs1)N(CC1CCCO1)C1(C(=O)NC2CCCCC2)CCCCC1 (configuration not stated)
